Measured values reported in PubChem BioAssay (EPA / NIEHS).
“And” between values parts separate entries of the source, which are not always exact repeats. Equal values may be shown once. Some structures have more than one record in an assay (separate samples or runs), and their calls can disagree. The source made the active and inactive calls. The calls were made as follows: active = hit-call score of the fitted dose curve at least 0.9, where 1 is the maximum; inactive = score below 0.9.

Experiments:
[1] = read-out: TIMP metallopeptidase inhibitor 1 (TIMP1), TIMP1 (gene 7076); assay: BSK_MyoF_TIMP1: BioMAP Diversity Plus: MyoF Assay for TIMP metallopeptidase inhibitor 1 (TIMP1) Biomarker Activity (AID 2284269); conditions: primary human lung fibroblasts
Summary of the method: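 Primary human lung fibroblasts, MyoF multiplex system; chemical exposure 24 h; TIMP-1 by ELISA; positive fitting direction vs DMSO control.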

[2] = read-out: Matrix Metallopeptidase 1 (MMP1), MMP1 (gene 4312); assay: BSK_BF4T_MMP1: BioMAP Diversity Plus: BF4T Assay for Matrix Metallopeptidase 1 (MMP1) Biomarker Activity (AID 2284270); conditions: primary human bronchial epithelial cells with fibroblasts
Summary of the method: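 Co-culture of human bronchial epithelial cells and dermal fibroblasts; MMP-1 levels measured by ELISA 24 hours after chemical dosing, relative to DMSO. Cytotoxicity checked in parallel cultures by SRB total-protein staining.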

[3] = read-out: Matrix Metallopeptidase 3 (MMP3), MMP3 (gene 4314); assay: BSK_BF4T_MMP3: BioMAP Diversity Plus: BF4T Assay for Matrix Metallopeptidase 3 (MMP3) Biomarker Activity (AID 2284271); conditions: primary human bronchial epithelial cells with fibroblasts
Summary of the method: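 Co-culture of human bronchial epithelial cells and dermal fibroblasts dosed 24 h; MMP-3 measured by ELISA, positive-direction fit versus DMSO. Cytotoxicity tracked by SRB total-protein staining (560 nm) in parallel cultures.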

[4] = read-out: Tissue plasminogen activator (tPA), PLAT (gene 5327); assay: BSK_BF4T_tPA: BioMAP Diversity Plus: BF4T Assay for Tissue plasminogen activator (tPA) Biomarker Activity (AID 2284272); conditions: primary human bronchial epithelial cells with fibroblasts
Summary of the method: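 tPA level quantified by ELISA at 24 h post-treatment in bronchial epithelial/dermal fibroblast co-cultures, gain of signal scored against DMSO baseline. Parallel cultures stained with 0.1% SRB (560 nm) to flag overt cytotoxicity.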

[5] = read-out: Plasminogen Activator Inhibitor-1 (PAI1), SERPINE1 (gene 5054); assay: BSK_BF4T_PAI1: BioMAP Diversity Plus: BF4T Assay for Plasminogen Activator Inhibitor-1 (PAI1) Biomarker Activity (AID 2284273); conditions: primary human bronchial epithelial cells with fibroblasts
Summary of the method: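 Co-culture of human bronchial epithelial cells and dermal fibroblasts exposed to compound for 24 h. PAI-1 measured by ELISA; activity fitted in positive direction versus DMSO. Parallel SRB staining assessed overt cytotoxicity.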

[6] = BSK_BF4T_SRB: Viability Assessment in the BioMAP Diversity Plus: BF4T Assay (AID 2284274); conditions: primary human bronchial epithelial cells with fibroblasts;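 as to AC50: total cell protein by sulforhodamine B staining as a cytotoxicity measure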
Summary of the method: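 Co-culture of human bronchial epithelial cells and dermal fibroblasts (BioMAP BF4T) exposed 24 h. Total protein by sulforhodamine B staining (0.1% SRB after 10% TCA fixation, 560 nm) in parallel cultures; fitted vs DMSO.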

[7] = read-out: urokinase Plasminogen Activator (uPA), PLAU (gene 5328); assay: BSK_BF4T_uPA: BioMAP Diversity Plus: BF4T Assay for urokinase Plasminogen Activator (uPA) Biomarker Activity (AID 2284275); conditions: primary human bronchial epithelial cells with fibroblasts
Summary of the method: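 Co-culture of human bronchial epithelial cells and dermal fibroblasts; uPA quantified by ELISA 24 hours after dosing, fitted relative to DMSO. Parallel SRB total-protein staining assessed overt cytotoxicity.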

[8] = read-out: Matrix Metallopeptidase 9 (MMP9), MMP9 (gene 4318); assay: BSK_BF4T_MMP9: BioMAP Diversity Plus: BF4T Assay for Matrix Metallopeptidase 9 (MMP9) Biomarker Activity (AID 2284276); conditions: primary human bronchial epithelial cells with fibroblasts
Summary of the method: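 Co-culture of human bronchial epithelial cells and dermal fibroblasts dosed for 24 h; MMP-9 quantified by ELISA and fitted upward versus DMSO. Cytotoxicity monitored in parallel cultures by SRB total-protein staining at the biomarker time point.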

[9] = read-out: Interleukin-8 (IL8), CXCL8 (gene 3576); assay: BSK_IMphg_IL8: BioMAP Diversity Plus: IMphg Assay for Interleukin-8 (IL8) Biomarker Activity (AID 2284277); conditions: primary human endothelial cells with macrophages
Summary of the method: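 Co-culture of human venular endothelial cells and macrophages exposed to chemicals for 24 h; IL-8 quantified by ELISA and compared against the DMSO baseline, with SRB total-protein staining in parallel cultures for cytotoxicity.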

[10] = read-out: Intercellular Adhesion Molecule 1 (ICAM1), ICAM1 (gene 3383); assay: BSK_BE3C_ICAM1: BioMAP Diversity Plus: BE3C Assay for Intercellular Adhesion Molecule 1 (ICAM1) Biomarker Activity (AID 2284278); conditions: primary human bronchial epithelial cells
Summary of the method: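 Primary human bronchial epithelial cells were exposed to compound for 24 h, after which cell-surface ICAM-1 was quantified by ELISA. Activity was fitted in the gain-of-signal direction against DMSO as negative control and baseline.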

[11] = read-out: Interferon-inducible T-cell alpha chemoattractant (ITAC), CXCL11 (gene 6373); assay: BSK_BE3C_ITAC: BioMAP Diversity Plus: BE3C Assay for Interferon-inducible T-cell alpha chemoattractant (ITAC) Biomarker Activity (AID 2284279); conditions: primary human bronchial epithelial cells
Summary of the method: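 Steps: dose human bronchial epithelial cells with chemical; incubate 24 h; measure I-TAC by ELISA; fit endpoint in positive direction against DMSO control. Cytotoxicity was checked in parallel cultures by SRB staining at harvest.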

[12] = read-out: Interleukin-8 (IL8), CXCL8 (gene 3576); assay: BSK_BE3C_IL8: BioMAP Diversity Plus: BE3C Assay for Interleukin-8 (IL8) Biomarker Activity (AID 2284280); conditions: primary human bronchial epithelial cells
Summary of the method: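 IL-8 signal gain, normalised to DMSO vehicle, was scored after a 24 h chemical exposure of primary human bronchial epithelial cells, with detection by ELISA.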

[13] = read-out: Epidermal growth factor receptor (EGFR), EGFR (gene 1956); assay: BSK_BE3C_EGFR: BioMAP Diversity Plus: BE3C Assay for Epidermal growth factor receptor (EGFR) Biomarker Activity (AID 2284281); conditions: primary human bronchial epithelial cells
Summary of the method: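 Compound is added to human bronchial epithelial cells, cells incubate 24 h, then EGFR is detected by ELISA. Values reflect positive-direction fitting relative to DMSO.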

[14] = read-out: Matrix Metallopeptidase 9 (MMP9), MMP9 (gene 4318); assay: BSK_BE3C_MMP9: BioMAP Diversity Plus: BE3C Assay for Matrix Metallopeptidase 9 (MMP9) Biomarker Activity (AID 2284283); conditions: primary human bronchial epithelial cells
Summary of the method: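 Human primary bronchial epithelial cells exposed 24 h to compound. MMP9 quantified by ELISA. SRB total-protein staining of parallel cultures assesses cytotoxicity. Positive-direction fit relative to DMSO.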

[15] = read-out: Plasminogen activator inhibitor-1 (PAI1), SERPINE1 (gene 5054); assay: BSK_CASM3C_PAI1: BioMAP Diversity Plus: CASM3C Assay for Plasminogen activator inhibitor-1 (PAI1) Biomarker Activity (AID 2284284); conditions: primary human coronary artery smooth muscle cells;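 also: PAI-1 protein level measured by ELISA 24 h after dosing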
[16] = read-out: Monocyte Chemoattractant Protein-1 (MCP1), CCL2 (gene 6347); assay: BSK_hDFCGF_MCP1: BioMAP Diversity Plus: hDFCGF Assay for Monocyte Chemoattractant Protein-1 (MCP1) Biomarker Activity (AID 2284285); conditions: primary human foreskin fibroblasts
Summary of the method: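 Human foreskin fibroblasts (hDFCGF system) were exposed to compound and secreted MCP-1 was measured by ELISA after 24 hours. Activity was fitted relative to DMSO. Cytotoxicity was checked by SRB total-protein staining in parallel cultures.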

[17] = read-out: Vascular cell adhesion molecule 1 (VCAM1), VCAM1 (gene 7412); assay: BSK_IMphg_VCAM1: BioMAP Diversity Plus: IMphg Assay for Vascular cell adhesion molecule 1 (VCAM1) Biomarker Activity (AID 2284286); conditions: primary human endothelial cells with macrophages
Summary of the method: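 Human venular endothelial cells co-cultured with macrophages; VCAM-1 quantified by ELISA 24 h after dosing, fitted in the positive direction against DMSO. Cytotoxicity was checked in parallel cultures by SRB total-protein staining (0.1% SRB after 10% TCA fixation, 560 nm).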

[18] = read-out: Intercellular Adhesion Molecule 1 (ICAM1), ICAM1 (gene 3383); assay: BSK_hDFCGF_ICAM1: BioMAP Diversity Plus: hDFCGF Assay for Intercellular Adhesion Molecule 1 (ICAM1) Biomarker Activity (AID 2284287); conditions: primary human foreskin fibroblasts
Summary of the method: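 Primary human foreskin fibroblasts (hDFCGF system) dosed with chemical; ICAM-1 quantified by ELISA at 24 h relative to DMSO. Parallel SRB total-protein staining to assess overt cytotoxicity.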

[19] = read-out: CD40, CD40 (gene 958); assay: BSK_IMphg_CD40: BioMAP Diversity Plus: IMphg Assay for CD40 Biomarker Activity (AID 2284288); conditions: primary human endothelial cells with macrophages
Summary of the method: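 Venular endothelial cells co-cultured with macrophages (human primary), CD40 measured by ELISA 24 h after dosing. Positive-direction fit vs DMSO baseline; cytotoxicity tracked by SRB total-protein staining in parallel cultures.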

Measured: AC50

OCCCC(F)(F)C(F)(F)C(F)(F)C(F)(F)C(F)(F)C(F)(F)C(F)(F)C(F)(F)F
active: [1] 14.5 µM and 13.7 µM | [2] 49 µM and 45.1 µM | [3] 40.1 µM and 40.6 µM | [4] 22.1 µM and 21 µM | [5] 20.7 µM and 30 µM | [6] 31.6 µM and 29.4 µM | [7] 22.5 µM and 19.4 µM | [8] 30 µM and 17.2 µM | [10] 47 µM and 47.6 µM | [11] 50.2 µM and 51.8 µM | [12] 11.4 µM and 8.23 µM | [13] 33 µM and 21.3 µM | [14] 50 µM and 48.2 µM | [15] 48.3 µM and 45.4 µM | [16] 7.74 µM and 7.47 µM | [17] 18 µM and 17.8 µM | [18] 15.3 µM and 9.92 µM | [19] 10.1 µM and 10.9 µM
inactive: [9]

NC(O)(C(F)(F)F)C(F)(F)F
not listed: [11]
inactive: all other assays above

O=C(O)CCC(F)(F)C(F)(F)C(F)(F)C(F)(F)C(F)(F)C(F)(F)C(F)(F)F
active: [9] 1.98 µM and 2.14 µM
not listed: [11] | [19]
inactive: all other assays above

C=CC(=O)OCC(F)(F)C(F)(F)C(F)(F)C(F)(F)C(F)(F)C(F)(F)C(F)(F)C(F)F
inactive: [1] | [2] | [3] | [4] | [5] | [6] | [7] | [8] | [9] | [10] | [12] | [13] | [14] | [15] | [16] | [17] | [18]
active: [16] 6.81 µM | [18] 20.3 µM

O=S(=O)(O)CCC(F)(F)C(F)(F)C(F)(F)C(F)(F)F
not listed: [11]
inactive: all other assays above

OCC(O)CC(F)(F)C(F)(F)C(F)(F)C(F)(F)C(F)(F)C(F)(F)C(F)(F)C(F)(F)F (stereo unspecified)
not listed: [11] | [19]
inactive: all other assays above

O=S(=O)(OCC(F)(F)F)C(F)(F)C(F)(F)C(F)(F)C(F)(F)F
active: [14] 6.24 µM
inactive: [1] | [2] | [3] | [4] | [5] | [6] | [7] | [8] | [9] | [10] | [12] | [13] | [14] | [15] | [16] | [17] | [18]

OCC(O)CC(F)(F)C(F)(F)C(F)(F)C(F)(F)F (stereo unspecified)
not listed: [11] | [19]
inactive: all other assays above

CCN=C1C=CC(=C(c2ccc(N(CC)CC)cc2)c2ccc(N(CC)CC)cc2)c2ccccc21
active: [10] 3.19 µM and 2.57 µM | [12] 4.21 µM and 3.7 µM | [14] 1.07 µM and 490 nM | [15] 5.67 µM and 5.38 µM | [16] 1.63 µM and 1.44 µM | [18] 1.9 µM and 1.77 µM
inactive: [13]

NC(=O)C(F)(F)C(F)(F)C(F)(F)C(F)F
not listed: [11] | [19]
inactive: all other assays above

C=CC(=O)OCCC(F)(F)C(F)(F)C(F)(F)C(F)(F)F
inactive: [1] | [2] | [3] | [4] | [5] | [6] | [7] | [8] | [9] | [10] | [12] | [13] | [14] | [15] | [16] | [17] | [19]
active: [16] 20.3 µM | [18] 30 µM and 38.2 µM
